Measurements as given in the supplement of paper PMC11732987, “Enantioselective OTUD7B fragment discovery through chemoproteomics screening and high-throughput optimisation” (Communications Chemistry, 2025).

What follows are molecules tested against UCHL1 (UniProt P09936) (assay: log2 ratio of Biotin-Ahx-Ub-VS probe labelling (fragment/DMSO); higher = less target engagement (more negative = stronger competition), active = hit call of the paper (q ≤ 0.05, log2 ratio ≤ -1)). Settings: compound concentration: 200 uM; treatment time: 3 h.
Procedure, shortened: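 Labelling with Biotin-Ahx-Ub-VS (0.5 µM final, 1 h) followed a 3 h triplicate treatment of HEK293T lysate (495 µg per sample, Tris/CHAPS/IGEPAL buffer with protease inhibitors) with fragment at 200 µM or vehicle. Labelled DUBs were NeutrAvidin-enriched, digested with LysC and trypsin, and run by diaPASEF LC-MS/MS. The values, average log2 fragment/vehicle ratios by unpaired t-test, come from global-median-normalised Spectronaut label-free quantities. Proteins with ≥2 unique peptides were used.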

Chain of UCHL1 (P09936 whole entry, looked up, the tested form may be a part): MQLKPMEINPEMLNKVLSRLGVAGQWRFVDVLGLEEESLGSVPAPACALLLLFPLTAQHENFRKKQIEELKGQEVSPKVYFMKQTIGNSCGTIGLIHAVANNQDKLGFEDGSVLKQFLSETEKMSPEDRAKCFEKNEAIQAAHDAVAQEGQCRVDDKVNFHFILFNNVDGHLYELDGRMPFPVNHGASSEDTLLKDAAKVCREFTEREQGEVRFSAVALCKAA

log2 ratio of Biotin-Ahx-Ub-VS probe labelling, inactive:
Cl.O=C(CCl)N1CCC(n2nc3ccccc3n2)CC1 -0.9
Cl.O=C(CCl)N[C@H]1C[C@@H](n2cccn2)C1 -1.11
Cc1cccc(NC(=O)CCl)c1C -0.766
CCN(C(=O)CCl)C1CCCCC1 -0.999
O=C(CCl)Nc1ccccc1C(F)(F)F -0.977
Cc1nc(CN2CCCN(C(=O)CCl)CC2)no1.Cl -0.971
Cc1cc(CC(C)NC(=O)CCl)n[nH]1 (stereo not given) -0.533

log2 ratio of Biotin-Ahx-Ub-VS probe labelling, active:
Cc1cccc(C)c1NC(=O)CCl -1.48
CCN(C(=O)CCl)C1CCS(=O)(=O)C1 (stereo not given) -1.26
Cc1ccc2nnc(CNC(=O)CCl)n2c1 -1
O=C(CCl)Nc1ccc(N2CCCC2=O)cc1 -1.1
Cl.O=C(CCl)NCc1ccnc(Oc2ccccc2F)c1 -1.49
O=C(CCl)N1CCC(S(=O)(=O)c2ccc(F)cc2)CC1 -1.14
Cl.O=C(CCl)N1CCn2ncc(O)c2C1 -1.49
O=C(CCl)NC1(c2ccc3c(c2)OCCO3)CCCC1 -1.32
O=C(CCl)N1CCN(C(=O)Nc2ccccc2)CC1 -1.33
O=C(CCl)NC(Cn1ccccc1=O)c1ccccc1 (stereo not given) -1.61
CC1CCc2onc(CNC(=O)CCl)c2C1 (stereo not given) -1.33
O=C(CCl)N1CCCCCC1c1ncon1 (stereo not given) -1.82
Cc1cccc(N(CCC#N)C(=O)CCl)c1C -1.09
Cc1ccccc1OCC(=O)N1CCN(C(=O)CCl)CC1 -1.52
CN(C)C(=O)c1ccc(CNC(=O)CCl)cc1 -1.23
Cl.Cn1cnc2cc(CNC(=O)CCl)ccc21 -1.72
N#Cc1ccc(CNC(=O)CCl)cc1 -1.19
Cc1ccc(C)c(NC(=O)CCl)c1 -1.17
O=C(CCl)N1CCCN(C(=O)c2ccc(Cl)cc2)CC1 -1.68
Cl.O=C(CCl)NCCN1CCc2ccccc21 -2.25
CC1(NC(=O)CCl)CCS(=O)(=O)C1 (stereo not given) -2.03
N#Cc1ccc(Cl)cc1NC(=O)CCl -1.01
O=C(CCl)N1CCCC1c1ccsc1 (stereo not given) -1.81
O=C(CCl)NCc1ccc(N2CCOCC2)nc1 -1.45
O=C(CCl)NCc1cccc(F)c1 -1.24
COc1ccccc1C(C)NC(=O)CCl (stereo not given) -1.47
COc1ccc(Cl)cc1NC(=O)CCl -1.01
O=C(CCl)N1CCC(c2nc3ccccc3o2)CC1 -1.65
